ROC1-CUL1 inh: inhibitors of human ROC1-CUL1 ubiquitin ligase activity | P62877+Q13616 | AID 1347404 | in vitro K48 di-Ub FRET, acceptor:donor ratio, 45 min | actives 0.6% (n = 140,000) | inhibition, % at 10 µM; in the data active means inhibition above about 25%
An asterisk follows results filed as active. Shown is part of a subset that was picked to be rich in hits.

SMILES	ROC1-CUL1 inh
CCSc1nnc(NC(=O)OC)s1	-6
COc1ccc(CNC(=O)CCC2CCCN(C/C=C/c3ccco3)C2)c(OC)c1 (stereo not given)	2
COCCN1C(=O)/C(=C/c2cc(C)n(C3CCCC3)c2C)C(=O)NC1=S	-7
Cc1ccccc1NC(=O)CN1C(=O)S/C(=C\c2ccc(-c3cccc(C(=O)O)c3C)o2)C1=O	11
Cc1cc(/C=C2\C(=O)NC(=S)N(c3cccc(F)c3)C2=O)c(C)n1-c1cccnc1	78*
O=S(=O)(Nc1cc(Sc2ncn[nH]2)c(O)c2ccccc12)c1ccc2ccccc2c1	84*
Cn1ccnc1CN1CCOC(CC2CCCCC2)C1 (stereo not given)	5
COc1ccc2c(c1)C(=O)Cc1ccccc1S2	3
Cc1ccc(-n2c(Cl)c(Cl)nc(Cl)c2=O)cc1	45*
COc1cnc2c(=O)n(C)c(=O)n(C)c2n1	2
Fc1ccc(/C=C/c2nn3c(-c4ccco4)nnc3s2)cc1	9
CCOC(=O)C1=C(C)N=c2s/c(=C/c3ccccc3O)c(=O)n2C1c1ccc2c(c1)OCO2 (stereo not given)	-6
CCN(CC)CCNC(=O)c1cn(C2CCCCCC2)nn1	5
CCCCCCOc1ccccc1/C=C1\C(=O)N(c2ccc([N+](=O)[O-])cc2)N=C1c1ccccc1	-1
O=C(O)COc1ccc(Br)cc1/C=C1\SC(=O)N(Cc2ccc(F)cc2)C1=O	1
CCCOC(=O)c1cc(-c2ccc(/C=C3/C(=O)NN(c4ccc(CC)cc4)C3=O)o2)ccc1Cl	11
Clc1ccc2c(c1)c1cc(Cl)ccc1n2CN1CCCC1	0
Cc1cc(C(=O)NCc2cccnc2N(C)Cc2ccccc2)c(=O)[nH]c1C	-3
Cc1cc(C)cc(NC(=O)c2sc3nc(-c4cc5ccccc5oc4=O)[nH]c(=O)c3c2C)c1	5
Cc1ccc(C(=O)Nc2cccc(C(=O)O)c2)cc1S(=O)(=O)N1CCCC1	5
Cn1nccc1C(=O)NC(C)(C)CC(C)(C)C	1
CC(=O)NC1Nc2cc(C)ccc2S1 (stereo not given)	5
O=C1C=C(N2CCCCC2)c2ccccc2C1=O	80*
O=C(CN1CCc2ccccc21)NC1CCCCCC1	-5
CCOC(=O)CC1=C(C(=O)OCC)C2(C(=O)Nc3ccccc32)C(C(=O)OCc2ccccc2)C(=N)O1 (stereo not given)	-9
SMILES	ROC1-CUL1 inh
O=C(CN1C(=O)S/C(=C\c2ccc(Cl)cc2)C1=O)Nc1ccc(C(=O)O)cc1	5
COC1(OC)C(C=Cc2ccccc2)C(C#N)(C#N)C1(OC)OC (stereo not given)	8
CC(NC(=O)COc1ccc(/C=c2/sc3n(c2=O)CCCN=3)cc1)c1ccccc1 (stereo not given)	3
Nc1nc(-c2ccccc2)c(Cl)nc1-c1ccccc1	5
O=C(O)c1ccc2c(c1)C1C=CCC1C(c1cccc3ccccc13)N2 (stereo not given)	95*
CCOc1cc(/C=C2/C(=N)N3N=C(C(C)C)SC3=NC2=O)ccc1OCc1ccc(F)cc1	6
COc1ccccc1CNc1c(F)c(F)c2nc3snc(C)c3cc2c1F	87*
COc1ccc2cc(CN3CCC(n4cc(CO)nn4)CC3)ccc2c1	4
CCn1cc(C(=O)N2CCCC(C(=O)c3ccc4ccccc4c3)C2)cn1 (stereo not given)	68*
c1csc(-c2noc(CN3CCC(c4ccncc4)CC3)n2)c1	6
Cc1ccc(OCC(O)CN2CCCC(C)C2)cc1 (stereo not given)	4
O=C1NC(=S)N=C1Cc1ccc(OCc2cccc(C(=O)O)c2)cc1	26*
C[C@]12C=CC(=O)C=C1CCC1C2C(O)C[C@@]2(C)C1C[C@H]1OC(c3ccco3)O[C@]12C(=O)CO (stereo not given in full)	-5
O=S(=O)(Cc1c(F)cccc1Cl)NCCc1ccccc1	10
CCc1ccc(S(=O)(=O)c2cnc(SCC(=O)Nc3ccc(OC)cc3OC)[nH]c2=O)cc1	4
C=CCOc1ccc(C(=O)C2C(=O)C(=O)N(c3nccs3)C2c2cccc(Br)c2)cc1 (stereo not given)	11
CCOC(=O)c1c(NC(=O)c2cccs2)sc(C)c1-c1ccc(OC)cc1	3
COc1cc(Br)cc(/C=N/NC(=O)CSc2nnc(-c3ccc(C)cc3)n2C)c1O	17
Cc1ccc(S(=O)(=O)Nc2cc(SCC(=O)O)c(O)c3ccccc23)c(C)c1	4
CC(=O)Oc1c(C)cc(/C=C2\N=C(c3ccc([N+](=O)[O-])cc3)OC2=O)cc1C	1
COc1cc(CNCCN(C)C)ccc1OCC(=O)N1CCCCC1	5
CCOc1cc(/C=C2\C(=O)NN(c3ccccc3)C2=O)cc(Br)c1OCc1ccccc1C	30*
CN=C1CC=CC=C(C(=O)/C=C/c2cccc(Oc3ccccc3)c2)C1=O	104*
CCOc1cc(/C=C2\C(=O)NN(c3ccccc3)C2=O)cc(Cl)c1OCCOc1ccc(C)cc1C	14
CCC(C)N1C(=O)S/C(=C/c2ccccc2Br)C1=O (stereo not given)	-10
SMILES	ROC1-CUL1 inh
COc1ccc(Br)cc1/C=C/C(=O)c1ccc(OS(C)(=O)=O)cc1	0
O=C1NC(=Nc2cc(Cl)cc(Cl)c2)S/C1=C\c1ccco1	28*
Cc1cc(CNc2cc(C3CCCNC3)ncn2)c(C(F)(F)F)o1 (stereo not given)	2
COC(=O)C1C(=N)OC2=C(C(=O)CC(C)(C)C2)C1c1ccccc1 (stereo not given)	-10
COc1ccc(OC)c(NC(=O)c2c(NCc3ccc(C)o3)sc3c2CCCCC3)c1	30*
O=C1c2ccccc2-c2ncccc21	-7
O=C1NN(c2cccc(Cl)c2)C(=O)/C1=C/c1cccc(I)c1	9
O=C(Cn1nnnc1CN1CCCC1)N1CCN(Cc2cccnc2)CC1	-9
O=C1c2ccccc2-c2nc3ccc(Cl)cc3nc21	-2
CCOC(=O)C1=C(C)N=c2s/c(=C/c3ccoc3)c(=O)n2C1c1ccc(OC)cc1 (stereo not given)	9
CCCCCCOC(=O)C(CCCCN1C(=O)c2ccccc2C1=O)N1C(=O)c2ccccc2C1=O (stereo not given)	5
Cc1c[nH]c2ccc(OCC(O)CNC(C)(C)C)cc12 (stereo not given)	-3
Cc1ccc2c(c1)C(=O)C(C(c1ccccc1Cl)C1C(=O)Oc3ccc(C)cc3C1=O)C(=O)O2 (stereo not given)	63*
CN(C)c1ncc2c(n1)CCCC2NCc1nc(-c2ccccc2)no1 (stereo not given)	2
C=CCN1C(=O)C(=O)C(C(=O)c2ccccc2)C1c1ccc(Cl)cc1 (stereo not given)	-3
COc1ccc(-c2ccc3c4ccccc4c(C(=O)C(F)(F)F)c-3o2)cc1	3
c1ccc(-c2cc3ccc4cccc2n43)cc1	-1
CCOC(=O)Cn1cc(/C=c2\sc3n(c2=O)C(c2ccc(SC)cc2)C(C(=O)OCC)=C(c2ccccc2)N=3)c2ccccc21 (stereo not given)	-11
COCCCNc1nc2c(c(=O)n(C)c(=O)n2C)n1Cc1ccccc1	0
C=CCn1c(SCC(=O)Nc2ccccc2C(F)(F)F)nc2scc(-c3ccc(F)cc3)c2c1=O	-2
CCCOc1ccc(-c2csc3ncn(CC(=O)OC4CCCCC4)c(=O)c23)cc1	-10
O=C1C(Cc2cc(Br)cc(Br)c2O)=NC(=S)N1c1ccc(Cl)cc1	100*

Screening data as filed in PubChem BioAssay.
